Assay results taken from PubChem BioAssay (Tox21).
Inconclusive results are not listed. Unmarked numbers belong to inactive results. Active and inactive are the calls of the source. Calls come from the whole dose curve.

Biological target: Peroxisome proliferator-activated receptor delta (Homo sapiens) (UniProt Q03181)
Assay: qHTS assay to identify small molecule agonists of the peroxisome proliferator-activated receptor delta (PPARd) signaling pathway (AID 743212)
Details: HEK293H PPARd-UAS-bla, beta-lactamase FRET ratio, 17 h; series mostly up to 62.6 µM
Description: U.S. Tox21 Program National Center for Advancing Translational Sciences [NCATS] NIH Chemical Genomics Center [NCGC] U.S. Environmental Protection Agency [EPA] National Institutes of Environmental Health Sciences [NIEHS] National Toxicology Program [NTP] U.S. Food and Drug Administration [FDA] Tox21 Assay Overview: The peroxisome proliferator-activated receptors (PPARs) are lipid-activated transcription factors of the nuclear receptor superfamily with three distinct subtypes namely PPAR alpha, PPAR delta (PPARd) and PPAR gamma. All these subtypes heterodimerizes with Retinoid X receptor (RXR) and have different physiological functions. […] To identify the compounds that activate PPAR-delta signaling, GeneBLAzer PPAR delta UAS-bla HEK293H cell line (Invitrogen, Carlsbad, CA, USA) containing a beta-lactamase reporter gene under the control of an Upstream Activator Sequence (UAS) was used to screen the Tox21 compound library.
Tox21 Assay Protocol Summary: PPARd-bla cells were dispensed at 3000 cells/6uL/well in 1536-well black wall/clear bottom plates using a Multidrop Combi (Thermo Fisher Scientific, Waltham, MA) dispenser. After the assay plates were incubated at 37 C and 5% CO2 for 5 h, 23 nL of compounds dissolved in DMSO, positive controls or DMSO only was transferred to the assay plate by a Pintool station (Kalypsys, San Diego, CA). The assay plates were incubated at 37C for 17 h. After 1 uL of LiveBLAzerTM B/G FRET substrate was added using a Bioraptr Flying Reagent Dispenser (FRD) workstation (Beckman Coulter, Indianapolis, IN, USA), the plates were incubated at room temperature for 2 h, and fluorescence intensity was measured by an Envision plate reader (PerkinElmer, Shelton, CT).
% is set by controls: 0 for no effect and ±100 for the full control effect.

Sequence of Peroxisome proliferator-activated receptor delta (Homo sapiens) (Q03181 whole entry, looked up): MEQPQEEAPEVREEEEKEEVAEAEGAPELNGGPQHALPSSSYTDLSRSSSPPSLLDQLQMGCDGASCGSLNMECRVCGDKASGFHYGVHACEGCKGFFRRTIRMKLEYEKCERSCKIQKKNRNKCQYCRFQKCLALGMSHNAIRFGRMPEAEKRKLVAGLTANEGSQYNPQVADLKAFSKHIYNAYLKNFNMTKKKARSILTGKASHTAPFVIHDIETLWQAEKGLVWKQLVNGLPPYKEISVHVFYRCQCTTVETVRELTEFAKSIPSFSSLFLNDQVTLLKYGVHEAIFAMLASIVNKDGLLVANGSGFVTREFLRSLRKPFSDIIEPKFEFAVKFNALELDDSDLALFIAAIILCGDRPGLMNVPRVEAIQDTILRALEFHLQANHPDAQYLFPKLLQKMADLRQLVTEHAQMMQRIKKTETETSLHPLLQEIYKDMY

| Structure (SMILES) | outcome | activation |
| --- | --- | --- |
| CCCCOC(=O)C(=O)OCCCC | inactive | – |
| CNC(=O)NC | inactive | – |
| Cn1c(=O)c2c(ncn2CC2OCCO2)n(C)c1=O | inactive | – |
| Cc1ccc(C(=O)C(=O)O)cc1C | inactive | – |
| CC(C)(C)NCCO | inactive | – |
| CCCCCN(CCCOC)C(=O)C(CCC(=O)O)NC(=O)c1ccc(Cl)c(Cl)c1 (stereo not given) | inactive | – |
| C=C[C@@H](C)CCC=C(C)C | inactive | – |
| CC(=O)OC[C@H]1O[C@@H](OC(C)=O)[C@H](OC(C)=O)[C@@H]1OC(C)=O | inactive | – |
| BrC/C=C/CBr | inactive | – |
| CCCCCCCC/C=C\CCCCCCCC(=O)OC[C@@H](O)[C@H]1OC[C@H](O)[C@H]1O | inactive | – |
| Cc1ccccc1C | inactive | – |
| CCS(=O)(=O)CCn1c([N+](=O)[O-])cnc1C | inactive | – |
| O=C(O)/C=C/c1ccccc1 | inactive | – |
| CCOC(=O)C(=O)c1csc(NC=O)n1 | inactive | – |
| Cc1cc(O)c2c(c1)C(=O)c1cccc(O)c1C2=O | inactive | – |
| CC(C)COC(=O)CC(C(=O)OCC(C)C)S(=O)(=O)O (stereo not given) | inactive | – |
| C=CCOCC(O)CCl (stereo not given) | inactive | – |
| CCCCOC(=O)[C@@H](C)Oc1ccc(Oc2ccc(C(F)(F)F)cn2)cc1 | inactive | – |
| Cc1ccccc1N1CCN(CCc2nnc3n2CCCC3)CC1 | inactive | – |
| C[C@H]1O[C@H](O[C@H]2[C@H](O)[C@@H](O)[C@@H](O[C@H]3[C@H](O)[C@@H](O)[C@H](O)O[C@@H]3CO)O[C@@H]2CO)[C@H](O)[C@@H](O)[C@@H]1N[C@H]1C=C(CO)[C@@H](O)[C@H](O)[C@H]1O | inactive | – |

| Structure (SMILES) | outcome | activation |
| --- | --- | --- |
| CCC1Nc2cc(Cl)c(S(N)(=O)=O)cc2S(=O)(=O)N1 (stereo not given) | inactive | – |
| CCCCOC(=O)C(C)OC(=O)CCC (stereo not given) | inactive | – |
| Cc1nc([N+](=O)[O-])cn1-c1ccc([N+](=O)[O-])cc1 | inactive | – |
| CCCCCCCCCCCCOC(C)=O | inactive | – |
| Nc1ccc(/C=C/c2ccc(N)cc2S(=O)(=O)O)c(S(=O)(=O)O)c1 | – | -0.496% [at 0.55 µM] |
| CCN(CCO)c1cccc(C)c1 | inactive | – |
| Nc1ccnc(=O)[nH]1 | inactive | – |
| CCN(CCC#N)c1ccccc1 | inactive | – |
| Cc1cccc(C(=O)O)c1[N+](=O)[O-] | inactive | – |
| F[Si-2](F)(F)(F)(F)F | inactive | – |
| O=S(=O)(O)CCO | inactive | – |
| CC(=O)/C=C/c1ccco1 | inactive | – |
| CCC1COC(=O)O1 (stereo not given) | inactive | – |
| CCCC(C)CC (stereo not given) | inactive | – |
| CNC(=O)C(c1ccccc1)c1ccccc1 | inactive | – |
| CCCCC(C)C(=O)O (stereo not given) | inactive | – |
| CN(C)CCCNCCC#N | inactive | – |
| CO[Si](CCCCl)(OC)OC | inactive | – |
| CC(CC(=O)O)CC(C)(C)C (stereo not given) | inactive | – |
| CCC(CO)CO | inactive | – |
